# The entries come from a sample that favours the strongest signals as a whole.
# B1: Gal 3 (Homo sapiens), P17931 (protein)
# chain: MADNFSLHDALSGSGNPNPQGWPGAWGNQPAGAGGYPGASYPGAYPGQAPPGAYPGQAPPGAYHGAPGAYPGAPAPGVYPGPPSGPGAYPSSGQPSAPGAYPATGPYGAPAGPLIVPYNLPLPGGVVPRMLITILGTVKPNANILDFQRGNDVAFHFNPRFNENNRRVIVCNTKLDNNWGREEIQSVFPFESGKPFKIQVLVEPDHFKVAVNDAHLLQYNHRVKKLNEISKLGISGDIDLTSASYTMI
# Experiments:
# Assay in all cases: glycan array binding signal (z-score within array); higher = stronger binding
# Details in all cases: glycan notation: IUPAC condensed, linker removed; mutation: R186I
# [1] = biological target: Fuc(a1-2)Gal(b1-3)GalNAc(b1-3)Gal
# In short: (§1)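 Glycan array binding is given as a within-array Z-score, which can be read as non-binding when negative. The arrays, 3228 of them, came from the Consortium for Functional Glycomics database and were retained only where the protein sequence was available. Z-scores were averaged across arrays of the same protein sequence at different concentrations or buffers and across linkers.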
# [2] = biological target: Fuc(a1-2)Gal(b1-3)GalNAc(b1-3)Gal(a1-4)Gal(b1-4)Glc
# In short: as §1
# [3] = biological target: Fuc(a1-2)Gal(b1-3)GlcNAc(b1-3)[Fuc(a1-3)[Gal(b1-4)]GlcNAc(b1-6)]Gal(b1-4)Glc
# In short: as §1
# [4] = biological target: Fuc(a1-2)Gal(b1-4)GlcNAc(b1-2)Man(a1-3)[Fuc(a1-2)Gal(b1-4)GlcNAc(b1-2)Man(a1-6)]Man(b1-4)GlcNAc(b1-4)GlcNAc
# In short: as §1
# [5] = biological target: Fuc(a1-2)[Gal(a1-3)]Gal(b1-3)GlcNAc(b1-2)Man(a1-3)[Fuc(a1-2)[Gal(a1-3)]Gal(b1-3)GlcNAc(b1-2)Man(a1-6)]Man(b1-4)GlcNAc(b1-4)GlcNAc
# In short: as §1
# [6] = biological target: Fuc(a1-2)[Gal(a1-3)]Gal(b1-4)GlcNAc(b1-2)Man(a1-3)[Fuc(a1-2)[Gal(a1-3)]Gal(b1-4)GlcNAc(b1-2)Man(a1-6)]Man(b1-4)GlcNAc(b1-4)GlcNAc
# In short: as §1
# [7] = biological target: Fuc(a1-2)[GalNAc(a1-3)]Gal(b1-3)GlcNAc(b1-2)Man(a1-3)[Fuc(a1-2)[GalNAc(a1-3)]Gal(b1-3)GlcNAc(b1-2)Man(a1-6)]Man(b1-4)GlcNAc(b1-4)GlcNAc
# In short: as §1
# [8] = biological target: Fuc(a1-2)[GalNAc(a1-3)]Gal(b1-4)GlcNAc(b1-2)Man(a1-3)[Fuc(a1-2)[GalNAc(a1-3)]Gal(b1-4)GlcNAc(b1-2)Man(a1-6)]Man(b1-4)GlcNAc(b1-4)GlcNAc
# In short: as §1
# [9] = biological target: Fuc(a1-2)[GalNAc(a1-3)]Gal(b1-4)GlcNAc(b1-3)Gal(b1-4)GlcNAc(b1-3)Gal(b1-4)GlcNAc
# In short: as §1
# [10] = biological target: Fuc(a1-3)[Gal3S(b1-4)]GlcNAc
# In short: as §1
# [11] = biological target: Fuc(a1-3)[Gal3S(b1-4)]GlcNAc6S
# In short: as §1
# Gal(a1-4)Gal(b1-4)GlcNAc = biological target: Gal(a1-4)Gal(b1-4)GlcNAc
# In short: as §1
# [12] = biological target: Gal(b1-3)Gal(b1-4)GlcNAc(b1-2)Man(a1-3)[Gal(b1-3)Gal(b1-4)GlcNAc(b1-2)Man(a1-6)]Man(b1-4)GlcNAc(b1-4)GlcNAc
# In short: as §1
# [13] = biological target: Gal(b1-3)GalNAc(a1-3)[Fuc(a1-2)]Gal(b1-4)GlcNAc
# In short: as §1
# [14] = biological target: Gal(b1-3)GlcNAc(b1-3)Gal(b1-4)GlcNAc
# In short: as §1
# [15] = biological target: Gal(b1-3)GlcNAc(b1-3)Gal(b1-4)[Fuc(a1-3)]GlcNAc(b1-6)[Gal(b1-3)GlcNAc(b1-3)]Gal(b1-4)Glc
# In short: as §1
# [16] = biological target: Gal(b1-3)GlcNAc(b1-6)Gal(b1-4)GlcNAc
# In short: as §1
# [17] = biological target: Gal(b1-3)[Fuc(a1-4)]GlcNAc(b1-2)Man(a1-3)[Gal(b1-3)[Fuc(a1-4)]GlcNAc(b1-2)Man(a1-6)]Man(b1-4)GlcNAc(b1-4)GlcNAc
# In short: as §1
# [18] = biological target: Gal(b1-3)[GlcNAc(b1-6)]GalNAc
# In short: as §1
# [19] = biological target: Gal(b1-4)GlcNAc(b1-3)Gal(b1-3)GlcNAc
# In short: as §1
# [20] = biological target: Gal(b1-4)GlcNAc(b1-3)[Gal(b1-4)GlcNAc(b1-6)]Gal(b1-4)GlcNAc
# In short: as §1
# Gal3S(b1-4)Glc = biological target: Gal3S(b1-4)Glc
# In short: as §1
# [21] = biological target: Gal3S(b1-4)[Fuc(a1-3)]Glc
# In short: as §1
# [22] = biological target: GalNAc(b1-3)Gal(a1-4)Gal(b1-4)GlcNAc(b1-3)Gal(b1-4)Glc
# In short: as §1
# Glc(a1-6)Glc(a1-6)Glc = biological target: Glc(a1-6)Glc(a1-6)Glc
# In short: as §1
# GlcNAc(b1-3)Man = biological target: GlcNAc(b1-3)Man
# In short: as §1
# [23] = biological target: Man(a1-2)Man(a1-3)[Man(a1-2)Man(a1-6)]Man(a1-6)[Man(a1-2)Man(a1-2)Man(a1-3)]Man
# In short: as §1
# Man(a1-6)Man = biological target: Man(a1-6)Man
# In short: as §1
# [24] = biological target: Neu5Ac(a2-3)Gal(b1-4)GlcNAc(b1-2)Man(a1-3)[GlcNAc(b1-2)Man(b1-4)GlcNAc(b1-2)Man(a1-6)]Man(b1-4)GlcNAc(b1-4)GlcNAc
# In short: as §1
# [25] = biological target: Neu5Ac(a2-3)Gal(b1-4)[Fuc(a1-3)]GlcNAc
# In short: as §1
# [26] = biological target: Neu5Ac(a2-6)Gal(b1-4)GlcNAc(b1-3)Gal(b1-4)GlcNAc(b1-3)Gal(b1-4)GlcNAc
# In short: as §1
# [27] = biological target: Neu5Ac9Ac(a2-6)Gal(b1-4)GlcNAc
# In short: as §1
# [28] = biological target: Neu5Gc(a2-3)Gal(b1-4)GlcNAc
# In short: as §1
# [29] = biological target: Neu5Gc(a2-3)Gal(b1-4)[Fuc(a1-3)]GlcNAc
# In short: as §1
binder,measurement,setting,value
B1,glycan array binding signal (z-score),[1],-0.188
same,glycan array binding signal (z-score),[2],-0.055
same,glycan array binding signal (z-score),[3],-0.187
same,glycan array binding signal (z-score),[4],2.01
same,glycan array binding signal (z-score),[5],5.08
same,glycan array binding signal (z-score),[6],10.8
same,glycan array binding signal (z-score),[7],3.39
same,glycan array binding signal (z-score),[8],8.83
same,glycan array binding signal (z-score),[9],-0.113
same,glycan array binding signal (z-score),[10],-0.147
same,glycan array binding signal (z-score),[11],-0.154
same,glycan array binding signal (z-score),Gal(a1-4)Gal(b1-4)GlcNAc,-0.127
same,glycan array binding signal (z-score),[12],11.1
same,glycan array binding signal (z-score),[13],-0.146
same,glycan array binding signal (z-score),[14],-0.166
same,glycan array binding signal (z-score),[15],-0.002
same,glycan array binding signal (z-score),[16],-0.173
same,glycan array binding signal (z-score),[17],-0.173
same,glycan array binding signal (z-score),[18],-0.128
same,glycan array binding signal (z-score),[19],0.065
same,glycan array binding signal (z-score),[20],0.077
same,glycan array binding signal (z-score),Gal3S(b1-4)Glc,-0.189
same,glycan array binding signal (z-score),[21],-0.171
same,glycan array binding signal (z-score),[22],2.69
same,glycan array binding signal (z-score),Glc(a1-6)Glc(a1-6)Glc,-0.021
same,glycan array binding signal (z-score),GlcNAc(b1-3)Man,-0.189
same,glycan array binding signal (z-score),[23],-0.075
same,glycan array binding signal (z-score),Man(a1-6)Man,-0.185
same,glycan array binding signal (z-score),[24],-0.073
same,glycan array binding signal (z-score),[25],-0.164
same,glycan array binding signal (z-score),[26],-0.107
same,glycan array binding signal (z-score),[27],-0.185
same,glycan array binding signal (z-score),[28],-0.157
same,glycan array binding signal (z-score),[29],-0.165

# From the supplement of paper PMC8728848
